# gsp ag: qHTS for Agonist of gsp, the Etiologic Mutation Responsible for Fibrous Dysplasia/McCune-Albright Syndrome: qHTS | gsp mutant cells, cAMP HTRF, 30 min | Potency, µM (highest dose often 76.9 µM), for inactives: at the highest dose activation (cAMP increase), most hits filed as activators | 0.13% of 340,000 active; active = well fitted activation curve with a large enough effect; inconclusive = small, poorly fitted or top-dose-only effect, or another doubt; inactive = no such curve, though single readings can be large or run the other way; cell line not stated here;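 also: phosphodiesterase inhibitor Ro 20-1724 added with compounds to block cAMP breakdown; potency is read from the fitted curve at half-maximal effect; nearly all actives have a fitted effect of over 60% in size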
#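 Cells stably selected in G418 were plated at 2000/well, grown 16-24 hr, then given compounds in DMSO with the PDE inhibitor […] (300 uM solution added) for 30 min at 37C; cAMP was read by HTRF.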
# gsp antagonist: qHTS for Antagonists of gsp, the Etiologic Mutation Responsible for Fibrous Dysplasia/McCune-Albright Syndrome: qHTS. gsp-mutant cells, cAMP HTRF, 30 min. Potency, µM (highest dose often 76.9 µM), without a hit: at the highest dose activity change, negative = inhibition, hits mostly inhibitors. 0.4% of 340,000 active; calls by dose curve; cell line not stated here;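 also: intracellular cAMP measured with PDE inhibitor Ro 20-1724 present during compound exposure; potency is read from the fitted curve at half-maximal effect; % is scaled to controls: 0 for no effect and ±100 for the full control effect; nearly all actives have a fitted effect of over 65% in size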
#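 G418-selected cells were plated in DMEM/10% FBS for 16-24 h at 37C, then treated with compounds plus the PDE inhibitor […] (300 uM solution added) for 30 min at 37C. Intracellular cAMP was measured by HTRF after 30 min lysis at room temperature.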
# RXFP1 antag: qHTS Assay for Antagonists of the Relaxin Receptor RXFP1. 0.59% of 350,000 active. activity change, negative = inhibition, % at 57.5 µM. HEK293-RXFP1, relaxin-stimulated cAMP HTRF, 30 min; hits give low values;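 active = activity change of -60% or lower, but not beyond a set lower limit; inconclusive = change between -60% and -40%, or beyond the set limit; inactive = change above -40%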; also: % is scaled to controls: 0 for no effect and ±100 for the full control effect
# Target sequence (Q9HBX9 whole entry, looked up): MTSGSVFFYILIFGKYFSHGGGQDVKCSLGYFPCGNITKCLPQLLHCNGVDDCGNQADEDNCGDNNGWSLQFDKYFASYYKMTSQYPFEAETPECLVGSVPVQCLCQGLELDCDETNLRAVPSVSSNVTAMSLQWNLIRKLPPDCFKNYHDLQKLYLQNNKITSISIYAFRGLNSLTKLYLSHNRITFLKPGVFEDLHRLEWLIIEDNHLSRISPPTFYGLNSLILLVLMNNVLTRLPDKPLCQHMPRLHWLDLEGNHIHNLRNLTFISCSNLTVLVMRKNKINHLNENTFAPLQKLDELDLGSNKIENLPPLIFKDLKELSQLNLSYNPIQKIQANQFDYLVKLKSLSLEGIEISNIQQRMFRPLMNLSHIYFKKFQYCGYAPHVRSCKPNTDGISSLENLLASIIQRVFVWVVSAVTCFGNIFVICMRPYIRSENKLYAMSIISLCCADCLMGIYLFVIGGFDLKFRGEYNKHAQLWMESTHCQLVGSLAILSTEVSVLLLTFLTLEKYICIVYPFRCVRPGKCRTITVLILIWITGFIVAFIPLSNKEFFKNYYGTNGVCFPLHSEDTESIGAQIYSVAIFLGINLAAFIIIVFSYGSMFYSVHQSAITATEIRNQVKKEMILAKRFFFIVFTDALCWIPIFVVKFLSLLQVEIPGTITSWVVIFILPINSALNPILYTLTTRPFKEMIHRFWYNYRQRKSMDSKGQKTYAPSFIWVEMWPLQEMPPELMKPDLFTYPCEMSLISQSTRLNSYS
# RXFP1 agonist: qHTS Assay for Agonists of the Relaxin Receptor RXFP1; 0.3% of 370,000 active; HEK293T-RXFP1 cAMP TR-FRET, 30 min; response scale: percent of porcine relaxin response, buffer zero; Relaxin receptor 1 (Homo sapiens), Q9HBX9; Potency, µM (doses to about 57.5 µM), for inactives: top-dose activation, actives largely listed as activators; also: potency is read from the fitted curve at half-maximal effect; % is scaled to controls: 0 for no effect and ±100 for the full control effect; nearly all actives have a fitted effect of over 60% in size
#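 HEK293T cells stably expressing RXFP1 were pretreated with the PDE4 inhibitor Ro 20174, exposed to compounds for 30 min at 37C, lysed, and cAMP was read by TR-FRET. Data normalized to buffer (basal) and 29 nM porcine relaxin (100%).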
# miR-21 act: qHTS Assay for Modulators of miRNAs and/orActivators of miR-21. 340,000 tested, under 10 active. Potency, µM (highest dose often 38.3 µM), without a hit: at the top dose activity change, positive = activation, most hits filed as activators. HeLa miR-21 FLuc reporter, luciferase, 48 h. AID 2288, 2010;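 also: % of control where 0% means no effect; miR-21 action dims this reporter so a rising signal means less miR-21 action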
#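 HeLa cells endogenously expressing miR-21, stably carrying CMV-driven firefly luciferase with a downstream miR-21 binding site, 2000 cells/well. Titrations up to approximately 40 uM, 48 hours; luciferase luminescence read.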
# Luc counter: Counterscreen for Luciferase (Kinase-Glo TM) Inhibition; Luciferin 4-monooxygenase (Photuris pensylvanica), Q27757; Kinase-Glo luciferase, ATP luminescence, 8 min; Potency, µM (doses to about 38.3 µM), without a hit: at the top dose activity change, negative = inhibition, hits mostly inhibitors; 0.28% of 200,000 active; also: potency is read from the fitted curve at half-maximal effect; % is scaled to controls: 0 for no effect and ±100 for the full control effect; nearly all actives have a fitted effect of over 60% in size
#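 Recombinant Kinase-Glo luciferase, 10 uM ATP (linear range), luciferin; imidazole pH 7.2 / KCl / MgCl2 / Tween / BSA buffer; 8 min RT; luminescence.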
# * = called active by the depositor; ? = inconclusive; . = no result given; ! = not confirmed by another sample; [ ] = another dose, or the depositor's remark. Most compounds without a hit are left out; they make up all but 1% or so of the library. Unless noted, calls follow the shape of the dose curve; as a rule, active = well fitted curve in the direction sought with a large enough effect; inconclusive = small, poorly fitted or top-dose-only effect, or another doubt; inactive = no such curve, though single readings can be large; an effect the other way counts as inactive or inconclusive.
SMILES,gsp ag,gsp antagonist,RXFP1 antag,RXFP1 agonist,miR-21 act,Luc counter
CCOC(=O)CS(=O)(=O)c1nc(-c2ccc(F)cc2)cc(C(F)(F)F)n1,0.4%,1.9%[15.4 µM],-80.2*,0.1%,?,-0.1%
CC(=O)Nc1ccc(S[C@@H](CCN2CC[C@H](O)CCC2=O)c2ccccc2)cc1,5.7%,50.1µM*,.,-3.5%,.,.
CC(=O)Nc1cc(C(=O)N2CCCC2)ccc1Sc1ccc(Cl)cc1,18.4%,11.2µM*,1.4,0.0%,27.0%,-3.9%
COc1ccc(S(=O)(=O)N(C)C)cc1NC(=O)CSc1nncs1,43.5%[15.4 µM],18.7%,8.2,17.8µM*,3.7%,-0.4%
COc1ccc(/C=N/Nc2ncc(-c3ccccc3)cn2)c(OC)c1,0.0%,2.7%,-2.5,-4.7%,-11.5%,-1.4%
CCOc1ccc(/C=N/NC(=O)c2ccc(O)cc2)cc1CN1CC2CC(C1)c1cccc(=O)n1C2 (stereo not drawn),.,39.8µM*,.,1.6%,.,.
COc1cccc(C=Nc2ccc(N3CCOCC3)cc2)c1O,-37.4%,-17.9%,-3.2,-1.8%,-10.0%,.
C(=N/Nc1nnc2c(n1)[nH]c1ccccc12)/c1cccnc1,.,.,.,.,.,-6.5%[7.66 µM]
Nc1c(C(=O)Nc2ccc(Cl)cc2)sc2nc(N3CCOCC3)c3c(c12)CCCC3,10µM*,-2.4%,29.3,9.4%,-6.5%,.
COc1ccc(-c2csc(N(CCCN(C)C)C(=O)c3ccccc3Cl)n2)cc1,36.1%,20.4%,-10.0,.,.,.
COc1ccc([C@H]2CC(=O)C=C(c3ccc(CNC(=O)OC(C)(C)C)cc3)C2)cc1,9.8%,35.5µM*,.,0.3%,.,.
CN1CCN(c2nnc(-c3cccs3)c3ccccc23)CC1,-9.1%[15.4 µM],1.0%,-2.4,2.0%,-8.9%,3.8%
COC(=O)c1c(NC(=O)Cc2coc3ccc(C(C)C)cc23)sc2c1CCC2,.,.,-13.4,0.3%,-15.0%,.
C/C=C(/C)C(=O)OC1C(OC(C)=O)[C@@]2(CO)C(O)C[C@@]3(C)C(=CCC4[C@@]5(C)CCC(OC6OC(C(=O)O)[C@@H](O[C@@H]7OC(CO)C(O)C(O)C7O)C(O)[C@H]6O[C@@H]6OC(CO)C(O)C(O)C6O)[C@](C)(CO)C5CC[C@@]43C)C2CC1(C)C (stereo partly drawn),.,.,.,.,.,0.3%
Nc1cccc(-c2nc3ccc(N)cc3s2)c1,?,-10.1%,.,13.7%,19.3%,12.6µM*
O=C(CS)Nc1ccc2ccccc2c1,-8.8%[15.4 µM],4.9%,-101.9*,1.8%,-11.0%,.
Cc1ccc2c(CN3CCN(C(=O)c4ccc(Br)cc4)CC3)cc(=O)oc2c1,.,.,-1.7,2.4%,-13.3%,.
O=S(=O)(Nc1nc2ccccc2nc1Nc1ccc2c(c1)OCO2)c1ccccc1,0.5%,-8.9%,.,0.5%,-3.5%,2.4%
CC(=O)N1CCN(C(=O)c2ccc(S(=O)(=O)Nc3cccc(C(F)(F)F)c3)cc2)CC1,10.7%[15.4 µM],?,7.3,0.2%,.,.
Cc1nn(-c2nc(-c3ccc(F)cc3)cc(C(F)(F)F)n2)c(C)c1Cl,.,.,-36.5,3.0%,-8.1%,.
CN(C(=O)COC(=O)CSc1ccc([N+](=O)[O-])cc1)C1CCS(=O)(=O)C1 (stereo not drawn),7.6%[15.4 µM],-0.9%,-100.5*,-0.2%,.,.
COc1ccccc1CNC(=O)Cn1c(=O)nc(-c2ccccc2F)c2cc(Cl)ccc21,.,.,-1.8,1.2%,9.7%,.
Cc1cccc(N2CCN(C(=O)c3cccc(-n4c(C)nc5cccnc54)c3)CC2)c1C,.,.,-1.8,0.1%,0.3%,.
CCN1C(=O)CS/C1=N\S(=O)(=O)c1ccc(Cl)cc1,4.4%[15.4 µM],1.4%,-11.6,2.1%,-1.7%,0.5%
COC(=O)c1cc(C)nc2c1c(=O)nc(SCc1ccccc1Cl)n2C1CC1,.,.,?,9.6%,-3.7%,.
SMILES,gsp ag,gsp antagonist,RXFP1 antag,RXFP1 agonist,miR-21 act,Luc counter
COc1ccccc1C(=O)O/N=C(\N)c1ccccn1,-8.0%,6.6%,-25.3,-0.5%,3.7%,.
CCOc1ccc(OCc2cccc(C(=O)O)c2)cc1,11.2%,4.8%,13.8,-0.4%,16.0%,11.2µM*
Cc1cccc(-c2cc3nc(C)c(C)c(NCCCn4ccnc4)n3n2)c1,-3.4%[15.4 µM],-18.2%,-98.2*,7.6%,4.9%,.
CCc1ccccc1NC(=O)Cn1c(=O)n(CCCCCC(=O)NCc2ccc(C)cc2)c(=O)c2sccc21,.,.,0.4,?,-20.2%,.
COc1ccc(-c2cc3nc(-c4ccccc4)cc(N4CCCC(O)C4)n3n2)cc1 (stereo not drawn),?,35.5µM*,-2.8,14.6%,19.3%,0.5%
Cc1cccc2c(=O)cc(C(F)(F)F)[nH]c12,11.8%,-20.6%,-9.3,-1.4%,14.8%,.
CN1CCC(N(Cc2cccs2)c2ccccc2)CC1,.,.,-10.2,.,.,.
Cc1cccc(Nc2nc(N)c([N+](=O)[O-])c(N3CC(C)CC(C)C3)n2)c1 (stereo not drawn),-3.2%[15.4 µM],-15.3%,-25.9,0.4%,17.6%,-0.7%
CCCC[C@]12Cc3cc(C#N)ccc3C(O1)c1c(cc(C)n(Cc3ccccc3)c1=O)O2,.,.,.,3.16µM*,-12.6%[7.66 µM],.
COc1cc(/C=C2\CCC/C(=C\c3ccc(O)c(OC)c3)C2=O)ccc1O,-26.3%,?,-68.8*,-0.3%,?,.
Cc1cc2c(cc1C)-c1c(ssc1=Nc1ccc(S(N)(=O)=O)cc1)C(C)(C)N2,-45.0%,?,-10.7,3.9%,0.7%,1.6%
CC(=O)c1ccc(N2CCN(C(=O)c3cc4c(C)nc5ccccc5c4o3)CC2)cc1,11.0%,-23.3%,21.3,?,2.3%,.
CC1C=CCC2C(=O)N(c3cccc(C(=O)N4CCN(c5ccc(F)cc5)CC4)c3)C(=O)C12 (stereo not drawn),28.2µM*,-12.4%,6.2,-0.3%,-29.8%,-6.1%
CCOC(=O)C1CCCN(C(=O)Cn2nc(CC)n3c(cc4occc43)c2=O)C1 (stereo not drawn),.,.,.,8.0%,-11.5%,.
COc1ccc(C(CCNC(C)c2ccccc2)c2ccc(F)cc2)cc1 (stereo not drawn),0.1%,2.6%,-65.7*,-1.9%,?,0.6%
Cc1ccc(S(=O)(=O)N(C)C)cc1NC(=O)CSc1nncs1,-6.3%[15.4 µM],0.5%,-21.6,7.6%,.,.
CC(=O)OCC1=C(C(=O)O)N2C(=O)[C@@H](NC(=O)CSc3ccncc3)[C@H]2SC1,-7.1%[15.4 µM],9.9%,-91.6*!,2.0%,.,-0.4%
CCOC(=O)c1nc2sc3c(c2c(=O)n1C(C)C(=O)OCC)CCCC3 (stereo not drawn),-10.2%[15.4 µM],-23.4%,-60.9*,4.7%,6.7%,-0.6%

# Screens deposited in PubChem by National Center for Advancing Translational Sciences (NCATS).
